Test results published in the supplement of paper PMC10849652.
Of roughly 7,900 targets only a part is listed; those with a hit were picked by preference. About 0.6% of all pairs of compound and target were hits.

What follows are targets tested with C[C@H](Nc1ncnc2nc[nH]c12)c1cc2cccc(Cl)c2c(=O)n1-c1ccccc1 [duvelisib] (assay: log2 fold change, soluble protein after heating vs DMSO (PISA); higher = thermal stabilisation; K562 cells, 10 uM, 30 min; active = over 0.2 and 3.5 SD of the protein, either way, in both replicates (recomputed)).
In short: (§1)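 K562 cells at 2×10^6 cells/mL were treated with 10 μM compound for 30 min. Aliquots were heated for 3 min across 48°C-58°C, pooled, and extracted in PBS with 0.5% NP-40 at 4°C; soluble protein was the supernatant after 21,000xg for 90 min. Soluble protein was quantified by TMTpro 16plex LC-MS/MS with channel sums equalised, and reported as log2 fold change in thermal stability against DMSO controls, with values from duplicates.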

Sequence of UniProt Q9P287 (Q9P287 whole entry, looked up): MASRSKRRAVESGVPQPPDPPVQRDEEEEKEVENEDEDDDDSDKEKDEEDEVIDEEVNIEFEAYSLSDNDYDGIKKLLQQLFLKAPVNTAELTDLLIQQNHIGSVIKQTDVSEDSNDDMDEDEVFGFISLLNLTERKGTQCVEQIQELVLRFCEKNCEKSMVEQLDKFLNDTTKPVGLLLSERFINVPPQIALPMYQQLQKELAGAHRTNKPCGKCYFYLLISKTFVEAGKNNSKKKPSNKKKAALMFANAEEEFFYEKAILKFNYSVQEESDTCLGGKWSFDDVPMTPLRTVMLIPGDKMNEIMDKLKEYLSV
Sequence of UniProt P11766 (P11766 whole entry, looked up): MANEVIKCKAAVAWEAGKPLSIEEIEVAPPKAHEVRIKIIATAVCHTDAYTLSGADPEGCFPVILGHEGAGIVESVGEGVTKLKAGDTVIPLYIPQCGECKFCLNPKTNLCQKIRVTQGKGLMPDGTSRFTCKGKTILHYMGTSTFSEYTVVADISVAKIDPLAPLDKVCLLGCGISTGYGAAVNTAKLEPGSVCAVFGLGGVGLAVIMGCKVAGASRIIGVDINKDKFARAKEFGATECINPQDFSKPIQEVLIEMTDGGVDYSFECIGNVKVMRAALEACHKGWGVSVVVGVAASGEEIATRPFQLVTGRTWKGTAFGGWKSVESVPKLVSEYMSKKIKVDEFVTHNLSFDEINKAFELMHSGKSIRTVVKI
Sequence of UniProt Q9NUQ2 (Q9NUQ2 whole entry, looked up): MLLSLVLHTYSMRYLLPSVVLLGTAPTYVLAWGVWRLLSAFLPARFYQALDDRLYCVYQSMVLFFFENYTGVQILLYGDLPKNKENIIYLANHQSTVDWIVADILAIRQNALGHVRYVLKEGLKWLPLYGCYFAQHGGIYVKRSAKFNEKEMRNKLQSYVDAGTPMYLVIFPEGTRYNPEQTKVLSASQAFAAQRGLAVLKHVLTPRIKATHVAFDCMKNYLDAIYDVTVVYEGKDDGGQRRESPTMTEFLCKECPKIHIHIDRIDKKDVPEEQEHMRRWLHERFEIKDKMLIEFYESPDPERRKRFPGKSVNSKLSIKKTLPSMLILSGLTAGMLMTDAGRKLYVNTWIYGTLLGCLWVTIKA
Sequence of UniProt Q86UU0 (Q86UU0 whole entry, looked up): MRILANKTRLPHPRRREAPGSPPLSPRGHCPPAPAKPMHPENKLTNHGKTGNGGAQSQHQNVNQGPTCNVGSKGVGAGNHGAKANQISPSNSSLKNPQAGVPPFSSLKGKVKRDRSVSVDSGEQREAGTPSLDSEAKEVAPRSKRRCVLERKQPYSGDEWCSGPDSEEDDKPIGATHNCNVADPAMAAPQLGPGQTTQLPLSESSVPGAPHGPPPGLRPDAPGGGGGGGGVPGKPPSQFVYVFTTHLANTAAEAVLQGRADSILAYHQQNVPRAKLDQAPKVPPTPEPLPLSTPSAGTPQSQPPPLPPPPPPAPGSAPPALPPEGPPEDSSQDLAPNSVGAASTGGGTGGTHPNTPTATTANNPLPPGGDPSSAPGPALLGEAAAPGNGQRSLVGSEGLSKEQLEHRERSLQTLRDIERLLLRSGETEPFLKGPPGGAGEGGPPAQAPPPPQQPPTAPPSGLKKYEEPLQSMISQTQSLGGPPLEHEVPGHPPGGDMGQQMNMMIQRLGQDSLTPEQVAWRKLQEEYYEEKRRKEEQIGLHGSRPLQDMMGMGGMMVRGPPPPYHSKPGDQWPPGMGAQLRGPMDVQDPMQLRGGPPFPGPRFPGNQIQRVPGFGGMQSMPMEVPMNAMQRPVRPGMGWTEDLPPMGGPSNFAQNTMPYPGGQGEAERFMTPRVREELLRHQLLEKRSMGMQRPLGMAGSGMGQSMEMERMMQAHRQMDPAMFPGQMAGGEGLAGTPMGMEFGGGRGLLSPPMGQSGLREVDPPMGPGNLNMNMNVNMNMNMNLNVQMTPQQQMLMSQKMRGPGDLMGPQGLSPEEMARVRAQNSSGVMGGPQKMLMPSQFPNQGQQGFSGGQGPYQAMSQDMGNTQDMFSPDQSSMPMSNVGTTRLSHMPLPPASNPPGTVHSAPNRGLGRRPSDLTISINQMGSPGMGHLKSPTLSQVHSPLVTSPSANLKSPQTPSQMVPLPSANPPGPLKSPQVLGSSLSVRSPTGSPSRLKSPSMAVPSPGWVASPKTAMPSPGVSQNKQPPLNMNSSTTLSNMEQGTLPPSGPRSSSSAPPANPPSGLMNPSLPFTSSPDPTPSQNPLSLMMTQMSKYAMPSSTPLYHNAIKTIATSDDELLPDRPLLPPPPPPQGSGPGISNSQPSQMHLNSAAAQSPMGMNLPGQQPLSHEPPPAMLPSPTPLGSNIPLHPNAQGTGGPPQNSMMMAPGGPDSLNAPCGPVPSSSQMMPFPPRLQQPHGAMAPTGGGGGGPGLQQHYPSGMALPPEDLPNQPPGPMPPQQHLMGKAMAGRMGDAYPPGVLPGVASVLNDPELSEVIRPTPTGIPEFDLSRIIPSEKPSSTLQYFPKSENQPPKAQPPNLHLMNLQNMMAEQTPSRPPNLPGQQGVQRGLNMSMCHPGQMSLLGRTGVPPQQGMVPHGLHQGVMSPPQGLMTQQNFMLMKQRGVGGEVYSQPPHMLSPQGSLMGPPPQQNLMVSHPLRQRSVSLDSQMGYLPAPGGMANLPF
Sequence of UniProt Q9NYF8 (Q9NYF8 whole entry, looked up): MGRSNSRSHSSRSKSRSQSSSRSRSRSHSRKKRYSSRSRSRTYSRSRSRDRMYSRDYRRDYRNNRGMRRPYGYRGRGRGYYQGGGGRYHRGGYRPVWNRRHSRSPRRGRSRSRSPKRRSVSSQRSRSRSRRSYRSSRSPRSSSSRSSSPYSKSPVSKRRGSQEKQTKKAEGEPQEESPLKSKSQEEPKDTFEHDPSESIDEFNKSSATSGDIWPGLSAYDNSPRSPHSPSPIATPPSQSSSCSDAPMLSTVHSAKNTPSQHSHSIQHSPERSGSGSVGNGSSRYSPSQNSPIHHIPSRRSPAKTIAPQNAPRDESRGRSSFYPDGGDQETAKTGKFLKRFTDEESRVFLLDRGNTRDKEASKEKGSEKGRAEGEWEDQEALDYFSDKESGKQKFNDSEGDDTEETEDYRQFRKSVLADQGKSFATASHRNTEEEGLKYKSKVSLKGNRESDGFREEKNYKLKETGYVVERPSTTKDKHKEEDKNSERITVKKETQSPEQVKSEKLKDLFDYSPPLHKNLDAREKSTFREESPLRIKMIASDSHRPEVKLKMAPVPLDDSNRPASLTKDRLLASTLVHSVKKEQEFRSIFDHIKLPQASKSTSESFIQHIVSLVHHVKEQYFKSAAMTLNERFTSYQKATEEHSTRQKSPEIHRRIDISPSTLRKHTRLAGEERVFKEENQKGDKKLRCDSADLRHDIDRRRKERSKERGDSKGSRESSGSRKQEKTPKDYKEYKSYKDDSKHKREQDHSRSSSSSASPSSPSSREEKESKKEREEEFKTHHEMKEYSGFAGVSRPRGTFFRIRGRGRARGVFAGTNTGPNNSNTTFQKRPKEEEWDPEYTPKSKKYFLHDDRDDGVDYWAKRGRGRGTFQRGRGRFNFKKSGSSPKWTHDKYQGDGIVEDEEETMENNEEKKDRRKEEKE
Sequence of UniProt Q9Y4P1 (Q9Y4P1 whole entry, looked up): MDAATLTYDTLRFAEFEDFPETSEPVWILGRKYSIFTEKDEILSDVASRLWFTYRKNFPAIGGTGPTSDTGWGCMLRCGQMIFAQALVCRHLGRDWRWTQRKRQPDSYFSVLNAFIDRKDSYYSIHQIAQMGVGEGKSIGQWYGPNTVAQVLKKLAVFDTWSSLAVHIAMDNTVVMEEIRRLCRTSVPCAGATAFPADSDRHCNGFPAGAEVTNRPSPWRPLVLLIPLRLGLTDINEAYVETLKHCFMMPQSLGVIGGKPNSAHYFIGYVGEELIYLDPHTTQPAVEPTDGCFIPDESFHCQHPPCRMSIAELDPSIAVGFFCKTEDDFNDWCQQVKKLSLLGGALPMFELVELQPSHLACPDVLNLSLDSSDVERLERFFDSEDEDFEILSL
Sequence of UniProt P49748 (P49748 whole entry, looked up): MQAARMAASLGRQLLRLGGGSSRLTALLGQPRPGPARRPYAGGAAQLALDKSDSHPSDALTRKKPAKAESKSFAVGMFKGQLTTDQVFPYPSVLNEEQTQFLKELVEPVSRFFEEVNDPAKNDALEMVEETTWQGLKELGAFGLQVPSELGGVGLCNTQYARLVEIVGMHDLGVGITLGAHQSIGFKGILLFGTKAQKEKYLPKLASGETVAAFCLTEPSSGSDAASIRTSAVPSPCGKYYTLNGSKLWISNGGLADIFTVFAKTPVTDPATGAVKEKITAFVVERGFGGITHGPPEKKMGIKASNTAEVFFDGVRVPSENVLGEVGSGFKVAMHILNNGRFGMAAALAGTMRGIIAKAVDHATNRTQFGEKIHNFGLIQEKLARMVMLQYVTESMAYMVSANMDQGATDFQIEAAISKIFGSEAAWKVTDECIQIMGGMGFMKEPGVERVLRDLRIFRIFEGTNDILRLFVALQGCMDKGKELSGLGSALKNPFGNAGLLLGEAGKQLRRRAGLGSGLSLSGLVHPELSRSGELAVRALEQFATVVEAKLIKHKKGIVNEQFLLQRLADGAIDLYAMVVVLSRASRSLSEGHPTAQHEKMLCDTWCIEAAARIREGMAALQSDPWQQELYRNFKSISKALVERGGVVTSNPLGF
Sequence of UniProt Q8N6D5 (Q8N6D5 whole entry, looked up): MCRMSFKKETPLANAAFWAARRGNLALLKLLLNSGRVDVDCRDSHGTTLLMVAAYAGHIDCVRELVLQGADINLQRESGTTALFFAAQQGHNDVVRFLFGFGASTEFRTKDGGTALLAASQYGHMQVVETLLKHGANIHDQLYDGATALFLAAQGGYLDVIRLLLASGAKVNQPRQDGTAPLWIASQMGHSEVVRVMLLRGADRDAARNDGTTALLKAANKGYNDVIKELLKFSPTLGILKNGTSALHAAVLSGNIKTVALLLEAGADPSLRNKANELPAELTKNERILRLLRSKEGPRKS
Sequence of UniProt Q9UII2 (Q9UII2 whole entry, looked up): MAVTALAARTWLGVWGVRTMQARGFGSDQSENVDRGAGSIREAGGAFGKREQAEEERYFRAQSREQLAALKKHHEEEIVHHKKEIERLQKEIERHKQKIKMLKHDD

log2 fold change, inactive:
AAMP (UniProt Q13685) 0.022, AKAP8 (UniProt O43823) 0.032, ABITRAM (UniProt Q9NX38) 0.029, ARL6IP4 (UniProt Q66PJ3) 0.039, ATP6V1H (UniProt Q9UI12) 0.018, B4GALT1 (UniProt P15291) 0.035, ASNS (UniProt P08243) 0.025, BCCIP (UniProt Q9P287) -0.03, BUB1B isoform 3 (UniProt O60566) 0.011, ATP9B (UniProt O43861) 0.029, ATP2A3 isoform 2 (UniProt Q93084) 0.025, ACAD9 (UniProt Q9H845) 0.048, BRD8 (UniProt Q9H0E9) -0.009, AGPAT5 (UniProt Q9NUQ2) 0.065, AIP (UniProt O00170) 0.014, ACADVL isoform 3 (UniProt P49748) 0.081, BID isoform 2 (UniProt P55957) 0.049, BCL9L (UniProt Q86UU0) -0.011, ARFGAP2 (UniProt Q8N6H7) 0.033, AHSA1 (UniProt O95433) 0.027, ANKRD29 (UniProt Q8N6D5) 0.139, BRAP (UniProt Q7Z569) -0.046, BCCIP isoform 2 (UniProt Q9P287) 0.067, ACP2 (UniProt P11117) 0.023, B4GALNT1 (UniProt Q00973) 0.06, ACIN1 (UniProt Q9UKV3) 0.005, BCLAF1 (UniProt Q9NYF8) 0.017, ABCA3 (UniProt Q99758) 0.035, ATP5IF1 (UniProt Q9UII2) -0.035, AGO1 (UniProt Q9UL18) -0.116, ADH5 (UniProt P11766) -0.002, ARGLU1 (UniProt Q9NWB6) -0.011, ABCB6 (UniProt Q9NP58) 0.015, ARFIP1 (UniProt P53367) 0.161, ATG4B isoform 2 (UniProt Q9Y4P1) -0.024

What follows are targets tested with Cc1cc(Nc2cc(CN3CCOCC3)c3nc(C)c(Cc4ccc(Cl)cc4F)n3n2)n[nH]1 [gandotinib] in the same assay as above.
In short: as §1

log2 fold change, inactive:
AAMP (UniProt Q13685) -0.047, AKAP8 (UniProt O43823) -0.036, ABITRAM (UniProt Q9NX38) 0.169, ARL6IP4 (UniProt Q66PJ3) 0.114, ATP6V1H (UniProt Q9UI12) 0.021, B4GALT1 (UniProt P15291) 0.161, ASNS (UniProt P08243) 0.002, BCCIP (UniProt Q9P287) -0.093, BUB1B isoform 3 (UniProt O60566) -0.207, ATP9B (UniProt O43861) -0.053, ATP2A3 isoform 2 (UniProt Q93084) -0.068, ACAD9 (UniProt Q9H845) -0.03, BRD8 (UniProt Q9H0E9) -0.013, AGPAT5 (UniProt Q9NUQ2) -0.09, AIP (UniProt O00170) -0.058, ACADVL isoform 3 (UniProt P49748) -0.01, BID isoform 2 (UniProt P55957) -0.012, BCL9L (UniProt Q86UU0) 0.097, ARFGAP2 (UniProt Q8N6H7) -0.101, AHSA1 (UniProt O95433) -0.077, ANKRD29 (UniProt Q8N6D5) 0.185, BRAP (UniProt Q7Z569) -0.024, BCCIP isoform 2 (UniProt Q9P287) -0.047, ACP2 (UniProt P11117) -0.071, B4GALNT1 (UniProt Q00973) -0.077, ACIN1 (UniProt Q9UKV3) 0.01, BCLAF1 (UniProt Q9NYF8) -0.021, ABCA3 (UniProt Q99758) 0.036, ATP5IF1 (UniProt Q9UII2) -0.056, AGO1 (UniProt Q9UL18) 0.094, ADH5 (UniProt P11766) -0.014, ARGLU1 (UniProt Q9NWB6) 0.212, ABCB6 (UniProt Q9NP58) -0.031, ARFIP1 (UniProt P53367) -0.223, ATG4B isoform 2 (UniProt Q9Y4P1) -0.12
